Reference: PubChem BioAssay AID748 (Sanford-Burnham Center for Chemical Genomics, 2007)
Hit rate of the full screen: of about 96,000 compounds, about 100 (0.1%) were called active.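 Rule for the calls: active = displacement above 50% at 20 µM plus a fluorescence interference ratio under 1.5; inactive = the rest.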 Many of the other results were omitted from the sample, so actives are more common in it than they were. Entries with a potency or affinity are not part of this list.

Molecular target: Bcl-2-like protein 10 (Homo sapiens) (UniProt Q9HD36)
Experiment: Bcl-B/TR3 peptide binding disruption – biochemical, fluorescence polarization, FITC-TR3 peptide, selectivity assay for Bfl-1 inhibitor project, primary screen (AID 748);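 note: plate controls were wells without compound for no effect and wells lacking Bcl-B protein for full effect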
Settings: FP displacement of FITC-TR3 peptide from Bcl-B; at 20 µM; stronger effect = higher value

displacement, active:
Cc1nn(-c2ccccc2)c(Cl)c1/C=N/Nc1ccc(S(=O)(=O)Nc2ccccc2C(=O)O)cc1[N+](=O)[O-] 62.4%

displacement, inactive:
O=C(c1ccc(=O)oc1)N1CCOCC1 -16.5%
O=C(Oc1ccc(-c2cn3c(n2)SCC3)cc1)c1ccccc1 -5.6%
CCS(=O)(=O)N1CCN(c2cccc(C)c2C)CC1 4.1%
CC1=Nc2cccc3cccc(c23)N1 2.9%
CC1(C)Cc2c(sc3c2c(=N)n(Cc2ccco2)c(=O)n3CC(=O)Nc2cccc(Cl)c2)CO1 -38.7%
c1ccc(CSc2n[nH]c(-c3ccco3)n2)cc1 -8.3%
Cc1ccc(S(=O)(=O)Cc2ccc(C(=O)N3CCN(Cc4ccccc4)CC3)o2)cc1 16.9%
CCCSc1nc(N)c2c3c(sc2n1)CN(C)CC3 26.6%
CCOc1ccccc1N1CCN(C(=O)c2cc3c(s2)CCC3)CC1 0.5%
O=C(NCc1ccncc1)C1CCCCC1 -9%
Cc1cccc(-n2nnc(C(=O)NCc3ccc4c(c3)OCO4)c2N)c1 -4.7%
CCNC(=O)CN1c2cccc3cccc(c23)S1(=O)=O -6.3%
O=C1CC(SC(=NCc2ccc3c(c2)OCO3)Nc2ccccc2)C(=O)N1c1ccccc1 (configuration not stated) 0.5%
COc1cc(-c2nnc(SCc3cc(=O)oc4cc(C)ccc34)o2)cc(OC)c1OC -10.8%
Cc1ccc(NS(=O)(=O)c2ccc(C(=O)N3CCN(c4ccccn4)CC3)cc2)cc1 3.6%
CS(=O)(=O)Nc1ccccc1C(=O)Nc1ccc2c(c1)OCCO2 -6.4%
COc1cc(-c2nnc(SCc3ccccc3Cl)o2)cc(OC)c1OC -2.8%
CSc1nnc2n(Cc3ccccc3)c(=O)c3c4c(sc3n12)COC(C(C)C)C4 (configuration not stated) 1.6%
Cc1ccc(S(=O)(=O)Cc2ccc(C(=O)N3CCCCCC3)o2)cc1 21.6%
CC1(C)CC(=O)C2=C(C1)c1c(ccc3ccccc13)NC2c1ccco1 (configuration not stated) -4.8%
Brc1ccc(C2Nc3cccc4cccc(c34)N2)o1 17.6%
Cc1nnc(NC(=O)NC(C)N2C(=O)C3C4C=CC(C4)C3C2=O)s1 (configuration not stated) -30.5%
CCN(CCO)c1ccc(-n2c(N)c(C(=O)OC)c3nc4ccccc4nc32)cc1 12.6%
CC(=O)c1c(C)[nH]c(C(=O)Nc2c(C)n(C)n(-c3ccccc3)c2=O)c1C 1%
O=C(CCC1CCCC1)N1CCN(S(=O)(=O)Cc2ccccc2)CC1 -7.6%
Cc1cccc(Nc2nc(N)nc(CN3CCN(Cc4ccc5c(c4)OCO5)CC3)n2)c1 -2.8%
CCc1cn(S(=O)(=O)c2ccccc2OC)nc1N -3.2%
CCOC(=O)c1snc(-c2ccc(F)cc2)c1N -3.1%
COC(=O)c1ccc(N2CCC(C)CC2)c(N)c1 -13.4%
Cc1cccc(OCC(=O)Nc2ccc(N3CCN(S(C)(=O)=O)CC3)cc2)c1C -12.3%
Cc1cc(C)n(Cc2ccc(C(=O)O)cc2)n1 -12.7%
O=[N+]([O-])c1ccc(Cl)c(-c2ccc(/C=N/c3c(-c4ccco4)nc4ccccn34)o2)c1 31.7%
CC(C)CN(C(=O)COC(=O)c1ccc2c(c1)NC(=O)CS2)C1CCS(=O)(=O)C1 (configuration not stated) 8.5%
CCOC(=O)c1ccccc1NC(=O)CC(C)CC(=O)O (configuration not stated) -5.5%
Cc1cc(C)cc(CC2CC(=O)N(c3ccc(Cl)cn3)C2=O)c1 (configuration not stated) -1%
CCC(=O)Nc1ccc2nc(SCC(=O)N3CCCC3)sc2c1 5.1%
CC(C)Oc1ccc(C(=O)Nc2ccc(N3CCCC3)cc2)cc1 0%
c1ccc(-c2nn3c(Cn4nnc5ccccc54)nnc3s2)cc1 0%
CCN(CC)S(=O)(=O)c1cc(C(=O)O)c(Cl)cc1Cl -5.8%
CC(C)(C)NC(=O)c1sccc1C(=O)O -1.7%
CCOCCCNC(=O)C1CCN(C(=O)N(C)C)CC1 3.4%
Cc1c(C#N)c2ccccc2n1CC(=O)NC(C)c1ccccc1 (configuration not stated) 2.1%
Cc1ccc(Cc2cnc(NC(=O)C3CCCO3)s2)cc1 (configuration not stated) 0.1%
O=C(CN1CCCCC1)Nc1cccc(-n2cnnn2)c1 5.6%
O=S1(=O)CCC(NS(=O)(=O)c2cccc3cccnc23)C1 (configuration not stated) -3.6%
COc1c(/C=N/Nc2ccc([N+](=O)[O-])cc2[N+](=O)[O-])c(C)nn1-c1ccccc1 -2.4%
O=C(O)C(Cc1ccccc1)N1C(=O)c2ccccc2C1=O (configuration not stated) 9.7%
CC(C)(C)n1ncc2c(=O)n(CC(=O)NC3CCCCC3)cnc21 -2.2%
CC(C)OC(=O)C(NC(=O)c1ccccc1)=C1CCCCC1 -12.9%
O=C(COC(=O)c1ccccc1)NCc1ccco1 40.9%
O=C(CN1C(=O)C2CC=CCC2C1=O)Nc1nc2ccccc2[nH]1 (configuration not stated) 7.6%
O=C1NC(c2ccco2)Nc2ccccc21 (configuration not stated) -1.7%
CCn1c(SCC(N)=O)nc2sc3c(c2c1=O)CCCC3 1.5%
CCOC(=O)c1cnc2cc3c(cn2c1=O)CCCC3 0%
CC(C)CC(=O)c1c[nH]c(C(=O)NCCCn2ccnc2)c1 0%
O=C(CCCN1C(=O)CCC1=O)Nc1ccccc1F 38.1%
Brc1ccc(-c2cn3c(n2)CCc2ccc4cccnc4c2-3)cc1 1%
Cc1nc(=S)n(-c2ccccc2)[nH]1 -1.7%
CCC(C)(C)n1nnnc1C(c1ccc2ncccc2c1)N1CCN(c2nc3ccccc3s2)CC1 (configuration not stated) -13.1%
CCOC(=O)c1ccc(NC2OC(=O)c3ccccc32)cc1 (configuration not stated) -4.1%
CC(C)Nc1nnc(SCC(=O)Nc2ccc(F)cc2)s1 1.5%
Cc1c(Cl)cccc1-n1c(SCC(=O)NCc2ccccc2Cl)nnc1-c1ccncc1 -10.8%
CCn1c(NN)nc2sc3c(c2c1=O)CCC3 -124%
COc1ccc(C2Nc3ccccc3C(=O)N2c2ccc(C)cc2)cc1Cn1nc(C)c([N+](=O)[O-])c1C (configuration not stated) 8.3%
Cc1ccc(OCC(=O)Nc2ccc(N3CCOCC3)cc2)cc1 4.4%
O=C(COC(=O)CCOc1ccccc1)Nc1ccc(Cl)cn1 16%
Cc1ccc(/C=N/NC(=O)c2cccs2)cc1[N+](=O)[O-] -1.9%
CCOC(=O)c1[nH]c(C)c(/C(O)=C2\C(=O)C(=O)N(CCCN3CCOCC3)C2c2cccnc2)c1C (configuration not stated) 5%
O=C(CSc1ccccc1Cl)c1ccco1 3.7%
O=C(CSc1nnc2c3ccccc3c3ccccc3c2n1)Nc1ccccc1 -29.6%
CCCOP(=O)(OCCC)C(Nc1ccc(C(C)C)cc1)c1ccc([N+](=O)[O-])cc1 (configuration not stated) 13.7%
CCOc1cc(C(=O)OCC(=O)NCc2ccco2)cc(OCC)c1OCC 33.3%
Cc1ccc(O)c(C(=O)c2cnn(-c3ccccc3)c2)c1 -8.5%
O=C(OCC(=O)N1CCN(C(=O)c2ccco2)CC1)c1cc(-c2ccccc2)nc2ccccc12 -78.6%
COc1ccccc1-n1nnnc1SCc1cc2c(cc1Br)OCO2 2.6%
c1coc(-c2nc3ccccc3nc2-c2ccco2)c1 22%
CCCCOc1ccc(C(=O)Nc2ccc(N3CCN(C)CC3)cc2)cc1 -3.7%
CCc1nnc(SCC(=O)Nc2ccccc2)nc1CC -1.5%
Cc1cc(NC(=O)COC(=O)C2CCN(S(=O)(=O)c3ccc(Cl)cc3)CC2)no1 7.5%
COc1cc2c(cc1OC)CN(C(C)C(=O)Nc1ccc(NC(C)=O)cc1)CC2 (configuration not stated) 2.9%
O=C(NCc1ccco1)c1cc(-c2ccc(F)cc2)on1 1.1%
Cc1ccc(-c2csc(N3N=C(c4ccccc4)/C(=C\c4ccc(N(C)C)cc4)C3=O)n2)cc1 -1.8%
O=C(O)c1cc(-c2ccc(/C=N/Nc3ccc(Cl)cc3)o2)ccc1Cl -20.9%
O=C1c2sc3nc4c(c(=O)n3c2C(=O)N1c1ccccc1)CCC4 7%
O=C(Nc1ccc(N2CCCCC2)cc1)c1ccccc1 -3.3%
COc1cccc(Cn2c(-c3cccs3)noc2=O)c1 -1.2%
Cn1c(C(C#N)C(=O)c2ccco2)nc2ccccc21 (configuration not stated) 13.4%
CC(=O)Nc1cc(S(=O)(=O)Nc2ccccc2C)c(C)cc1C -3.3%
COc1ccc(N2Cc3cccc(C(=O)N4CCOCC4)c3C2=O)cc1 4.6%
Cc1cc(-c2nnc(-c3cc4ccccc4oc3=O)o2)c(C)n1-c1ccccc1 2.6%
COc1ccc(CCNc2nc3c(c(=O)n(C)c(=O)n3C)n2C)cc1OC 8.6%
Cc1ccc2c(c1C)NC(C)CC2C (configuration not stated) -4.5%
Cc1ccc(S(=O)(=O)NCC(=O)OC(C)C(=O)Nc2ncc(Cl)cc2Cl)cc1 (configuration not stated) -1.5%
CCOc1ccc(/C=N/NC(=O)COc2ccccc2-c2ccccc2)cc1 9.4%
COC(=O)c1oc2ccc(Br)cc2c1NC(=O)c1ccccc1 -10.4%
Cc1ccc(S(=O)(=O)N2CCCC2)cc1C(=O)O 27.9%
